Experimental data reported in ChEMBL document CHEMBL1857833, “Screening and optimization of specific chemical series against human African Trypanosomiasis (HAT)”.
Hit rate of the full screen: of about 4,400 compounds, about 390 (8.9%) showed an effect of 50% or more. The full list was thinned out, with strong results kept by preference.

Tested on: Trypanosoma brucei
Experiment: DNDI: Inhibition of Human African Trypanosomiasis, SBRI 427, in vitro at 2 ug.mL-1
Type: functional

Row | SMILES | % inhibition
1 | COCC(C)N/C(=N\O)c1ccc(Oc2cc(C)cc(C(C)C)c2)nc1 (stereo not drawn) | 18%
2 | Cc1cc(C)cc(Oc2nc(C)ccc2/C(=N/O)NCC2CCCCC2)c1 | 14%
3 | COc1cccc(CNCc2coc(-c3ccc(Cl)cc3Cl)n2)c1OC | 6%
4 | CC(C)c1nccn1Cc1coc(-c2ccc(C(F)(F)F)cc2)n1 | -2%
5 | CN(CCc1ccccn1)Cc1coc(-c2ccccc2Cl)n1 | 10%
6 | CCN(CCNCc1coc(-c2ccccc2Br)n1)c1cccc(C)c1 | -30%
7 | CC(C)COc1ncccc1/C(=N/O)N1C(C)CCCC1C (stereo not drawn) | 6%
8 | COc1ccc(-c2nc(CN3CCN(C)CC3)co2)cc1 | 4%
9 | O/N=C(\NCc1ccccc1F)c1cccnc1Oc1ccc(F)cc1 | 51%
10 | O/N=C(\NCC1CCCO1)c1cccnc1Oc1c(F)c(F)cc(F)c1F (stereo not drawn) | 1%
11 | CCOc1ccccc1CN/C(=N\O)c1ccnc(Oc2ccc(F)c(F)c2)c1 | 13%
12 | CC1CC(N/C(=N\O)c2cccnc2Oc2ccc(-n3cncn3)cc2)CC(C)(C)C1 (stereo not drawn) | 41%
13 | CC(C)COc1ncccc1/C(=N/O)NC1CCCCC1 | 82%
14 | CN(/C(=N\O)c1ccnc(Oc2cc(Cl)ccc2Cl)c1)C1CCCCC1 | 16%
15 | Cc1ccc(/C(=N/O)NCC2CCCO2)c(Oc2ccc(F)c(Cl)c2)n1 (stereo not drawn) | 42%
16 | CC(C)(C)COc1ncccc1/C(=N/O)NCc1ccccc1 | 17%
17 | CN(/C(=N\O)c1ccc(Oc2c(F)c(F)cc(F)c2F)nc1)C1CCCCC1 | 21%

Row | SMILES | % inhibition
18 | COc1ccccc1CCNCc1coc(-c2ccccc2Br)n1 | 6%
19 | CSc1ccc(Oc2nc(C)ccc2/C(=N/O)N(C)Cc2ccco2)cc1C | 12%
20 | CC(C)COc1ncccc1/C(=N/O)Nc1ccccc1 | 5%
21 | O/N=C(/c1ccc(Oc2cccc3c2CCCC3)nc1)N1CCN(c2ccc(F)cc2)CC1 | 26%
22 | Cc1cc(C)cc(CN/C(=N\O)c2ccc(Oc3cc(C)cc(C(C)C)c3)nc2)c1 | 19%
23 | Cc1ccc(/C(=N/O)NCc2ccccc2F)c(Oc2cc(Cl)ccc2Cl)n1 | 81%
24 | CCOc1ccccc1CN/C(=N\O)c1ccnc(Oc2ccc(Cl)cc2)c1 | 7%
25 | O/N=C(\NC1CC1)c1ccc(Oc2ccc3oc4ccccc4c3c2)nc1 | 82%
26 | O/N=C(\NCC1CCCCC1)c1ccc(Oc2ccc(-n3ccnc3)cc2)nc1 | 78%
27 | CCOc1ccc(-c2nc(CNCc3cccc(OC)c3OC)co2)cc1 | 3%
28 | CSc1ccc(Oc2nc(C)ccc2/C(=N/O)NC2CC(C)CC(C)(C)C2)cc1 (stereo not drawn) | 10%
29 | CCOc1ccccc1-c1nc(CN(C)CC(C)C)co1 | 3%
30 | Cc1cc(Oc2ccc(/C(=N/O)N3CC(C)CC(C)C3)cn2)cc(C(C)C)c1 (stereo not drawn) | 4%
31 | CC1CC(C)CN(/C(=N\O)c2ccc(Oc3ccc(Cl)cc3)nc2)C1 (stereo not drawn) | 0%
32 | O/N=C(\NCc1ccncc1)c1ccnc(Oc2ccc(Cl)cc2)c1 | 20%
33 | COc1ccc(Oc2cc(/C(=N/O)NCc3ccncc3)ccn2)cc1 | 9%
